Hits are enriched below; roughly 11% of the tested compounds scored in any of these assays.
Tau fluor counter: Counterscreen qHTS for Inhibitors of Tau Fibril Formation, Fluorescence Polarization | tau K18 P301L Alexa594 fluorescence, heparin fibrillization | Potency, µM (titrated, usually from 57.7 µM) | 280,000 tested, 0.93% active; further: nearly all actives have a fitted effect of over 55% in size
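Human tau K18 P301L (15 uM unlabeled, 0.24 uM Alexa 594-labeled) in 100 mM sodium acetate pH 7 with 20 uM heparin, 6 hr at 37 C. ThT 30 uM added, 1 hr ambient; Alexa 594 FP and total fluorescence read at 555/632 nm.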
G9a block: qHTS Assay for Inhibitors of Histone Lysine Methyltransferase G9a. G9a H3K9 monomethylation, AlphaScreen, 2 h. Potency, µM (top dose mostly 102 µM), most hits filed as inhibitors. 350,000 tested, 8.8% active. AID 504332, 2011; further: nearly all actives have a fitted effect of over 75% in size
Target sequence (Q96KQ7 913-1193 limits assumed): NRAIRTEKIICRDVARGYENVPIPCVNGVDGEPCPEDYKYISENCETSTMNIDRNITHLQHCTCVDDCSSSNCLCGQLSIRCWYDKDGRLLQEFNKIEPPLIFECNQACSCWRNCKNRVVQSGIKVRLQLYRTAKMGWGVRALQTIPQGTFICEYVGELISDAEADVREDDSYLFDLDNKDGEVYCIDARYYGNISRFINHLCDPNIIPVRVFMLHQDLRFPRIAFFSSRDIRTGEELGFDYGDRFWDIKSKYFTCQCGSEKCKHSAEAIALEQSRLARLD
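Chemiluminescent proximity detection of H3K9 monomethylation, read after 10 min bead incubation in the dark. Reaction: 20 nM G9a, 500 nM biotin-H3K9 peptide, 20 uM SAM cofactor, 2 h, room temperature, following 15 min enzyme-compound preincubation.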
FBPA coupling cs: qHTS Assay for Inhibitors of Fructose-1,6-bisphosphate Aldolase from Giardia Lamblia: Coupling assay counterscreen; 290,000 tested, 0.67% active; coupling enzyme system counterscreen, AmpLite Red fluorescence; activity change, negative = inhibition, % at 58.2 µM, hits read low; in the data active means activity change below about -30%
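Activity here indicates interference with the coupling reaction, not aldolase inhibition. Compounds at 57.5 uM final met coupling enzymes for 10 min at RT; substrate and AmpLite Red detection followed, with a 525/598 nm fluorescence read after 20 min.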
Tau fibril FP: qHTS for Inhibitors of Tau Fibril Formation, Fluorescence Polarization. Microtubule-associated protein tau (Homo sapiens), P10636. K18 P301L tau heparin fibrillization, Alexa594 FP, 6 h. Potency, µM (series often up to 57.7 µM), actives largely listed as inhibitors. 280,000 tested, 0.39% active; further: nearly all actives have a fitted effect of over 55% in size
Target sequence (P10636 561-689 P618L limits assumed): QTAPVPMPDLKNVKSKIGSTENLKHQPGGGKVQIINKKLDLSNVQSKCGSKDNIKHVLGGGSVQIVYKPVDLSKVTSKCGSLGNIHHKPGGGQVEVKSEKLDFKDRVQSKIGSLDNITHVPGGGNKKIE
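Quantitative HTS format: compounds meet 15 uM recombinant K18 P301L tau and Alexa 594-tau tracer in 100 mM sodium acetate pH 7; 20 uM heparin triggers fibrillization at 37 C over 6 hr; FP gives the signal.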
Tau fibril ThT: qHTS for Inhibitors of Tau Fibril Formation, Thioflavin T Binding. recombinant tau K18 P301L, heparin-induced fibrillization, ThT fluorescence. Potency, µM (series often up to 57.4 µM), hits mostly inhibitors. 270,000 tested, 2.1% active. AID 1460, 2008; further: nearly all actives have a fitted effect of over 55% in size
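Using a mix of unlabeled (15 uM) and Alexa 594-labeled (0.24 uM) tau K18 P301L, heparin-triggered fibrillization over 6 hr at 37 C was scored by ThT fluorescence.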
Sfp PPTase inh: qHTS Assay for Inhibitors of Bacillus subtilis Sfp phosphopantetheinyl transferase (PPTase). 310,000 tested, 3.5% active. Potency, µM, usual class: inhibitors. Biochemical Sfp PPTase activity, qHTS;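 further: the enzyme is Sfp with the accession as filed and its product quenches rhodamine fluorescence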
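Buffer: 50 mM Hepes-Na pH 7.6, 10 mM MgCl2, 0.01% Nonidet P-40, 0.01% BSA. Enzyme 15 nM, pre-exposed to compound 15 min; substrates then added and fluorescence change tracked over 30 min.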
A number is an active result; - = inactive; ? = inconclusive; . = not tested or not shown; [ ] = dose if it differs, or a comment. Unless noted, the call rests on the fitted dose curve; in most records, active means well fitted curve in the direction sought with a large enough effect; inconclusive means small, poorly fitted or top-dose-only effect, or another doubt; inactive means no such curve, though single readings can be large; an effect the other way counts as inactive or inconclusive.

SMILES	Tau fluor counter	G9a block	FBPA coupling cs	Tau fibril FP	Tau fibril ThT	Sfp PPTase inh
CCOC(=O)C1=C(O)/C(=C\c2cccs2)N=C1C	-	-	-	-	?	-
Cc1ccc(S(=O)(=O)N2CCN(CCc3ccccc3)CC2)c(C)c1	.	45µM	-	.	.	?
CCOc1ccc(CNC(=O)C2CCN(S(=O)(=O)c3ccc4c(ccn4C)c3)CC2)cc1	-	-	.	-	-	.
Cc1ccc(O)c(N=Cc2cccs2)c1	?	-	-	?	25µM	-
CCc1ccccc1OC[C@@H](O)CN[C@H]1CCCc2ccccc21	-	4µM	-	-	-	50µM
CCc1ccc2oc(-c3ccc(OC)cc3)cc(=Nc3c(C)n(C)n(-c4ccccc4)c3=O)c2c1	-	25.1µM	-	-	11.2µM	79.4µM
COC(=O)c1sc2nc3c(cc2c1N)CCCC3	-	-	-	-	?	-
Cc1ccc(CNC(=O)CS(=O)(=O)c2cn(CC(=O)N3CCOCC3)c3ccccc23)cc1	.	25µM	.	.	.	40µM
COc1ccc2nc(N=Nc3ccc(O)c4ccccc34)sc2c1	?	3.2µM	-	-	2.5µM	-
CC(=O)N1CCN(C(=S)c2ccc([N+](=O)[O-])cc2)CC1	-	22µM	-	-	-	-
COc1cc(NC(=O)c2ccccc2F)c(OC)cc1NC(=O)CN1CCOCC1	-	44.7µM	-	-	-	-
COC(=O)c1cc2oc(C)cc2n1CC(=O)N(C)c1ccccc1	-	?	-	-	-	?
COc1ccc2nc(N(Cc3ccccc3)C(=O)CCNC(C)=O)sc2c1	.	32µM	.	.	.	-
COc1cccc(CNC(=O)N2CCN(S(=O)(=O)c3ccc(Cl)cc3)CC2)c1	.	-	-	.	.	-
CCOC(=O)C(=O)NNc1cccc(C)c1C	-	0.631µM	-	-	-	-
Cc1ccc[n+](CC(=O)Nc2ccc(N(C)C)cc2)c1	.	.	-	.	.	-
CCN(CC)CCOC(=O)c1ccc(NC(=O)c2nn(-c3ccc(C)cc3)c(=O)c3c2c2ccccc2n3C)cc1	-	3.2µM	.	-	-	.
O=C(O)c1ccc(NC(=S)NC(=O)c2ccc(-c3ccccc3)cc2)cc1	-	18µM	-	-	-	?
Cc1ccc(C)c(OCC(=O)Nc2ccccc2N2CCCC2)c1	.	40µM	-	.	.	-
Cc1ccccc1-c1noc(-c2nnn(-c3ccccc3C)c2N)n1	-	-	.	-	-	.
NC(=O)N/N=C/c1ccc([N+](=O)[O-])o1	-	-	-	-	-	-
Cc1nn(-c2ccccn2)c2c1C(c1c(F)cccc1Cl)C1=C(N2)c2ccccc2C1=O (stereo unspecified)	?	?	-	-	?	-
Cc1ccsc1C(=O)OCc1nc2ccccc2c(=O)[nH]1	-	-	-35	-	-	-
Cc1cc([N+](=O)[O-])c(C)cc1-c1ccc(/C=N/n2cnnc2)o1	.	?	-	.	.	-
COc1ccc(N2CC(NC(=O)Cc3cccs3)CC2=O)cc1OC (stereo unspecified)	-	-	.	-	-	.
SMILES	Tau fluor counter	G9a block	FBPA coupling cs	Tau fibril FP	Tau fibril ThT	Sfp PPTase inh
CCOCCCNC(=O)c1ccc(-n2c(-c3ccccc3)cc3c2CCCC3)cc1	?	-	.	-	?	.
CCCCCCC(=O)Nc1cc2nc3c(nc2cc1C)c(=O)n(C)c(=O)n3C	-	-	.	-	?	.
C=CCNCCOCCOc1ccc(Cl)cc1C(C)(C)C	-	8.91µM	-	-	-	-
O=C(N/C(=C/c1ccco1)C(=O)N1CCCC1)c1cccs1	-	-[2.33 µM]	-	-	-	32µM
COc1ccc2c(c1)c(C(C)=O)c(C)n2C	-	-	-	-	.	-
Cc1ccc(-n2ncc(C(=O)NCc3ccco3)c2C2CCN(C(=O)OC(C)(C)C)CC2)c(C)c1	-	?	.	-	-	.
CCOC(=O)CC1C(=O)NCCN1c1nc2c(C)cccn2c(=O)c1/C=C1\SC(=S)N(CC(C)C)C1=O (stereo unspecified)	-	-	-	-	10µM	-
CC(OC(=O)C1CCCC1)C(=O)Nc1ncc(Cl)cc1Cl (stereo unspecified)	.	-[12.7 µM]	.	.	.	.
CCN(CC)CCSc1nc(O)c(Cc2ccccc2)c(=O)n1-c1ccccc1	-	-[12.7 µM]	-	-	-	-
COc1ccc2c(C=O)c[nH]c2c1	-	-	-	-	?	-
C=CCN1C(=O)/C(=C\c2cccc(OC(=O)c3ccco3)c2)SC1=S	.	79µM	-	.	.	-
COc1ccc(CNC(=O)CSCc2nc(-c3ccccc3C)oc2C)cc1	-	-	.	-	-	.
Cc1ccc(S(=O)(=O)N(C)C)cc1NC(=S)NNC(=O)C1CC1	-	-	-	-	-	-
Cc1ccc2onc(CC(=O)N(C)c3ccccc3)c2c1	-	11µM	.	-	?	.
Cc1cc(=O)c2c([nH]1)c(C)cc1[nH]c(C)c(C)c12	.	-	.	.	.	.
Cc1cc(C)cc(NC(=O)COc2cccc3c(=O)n(C)ccc23)c1	-	-	.	-	?	.
CCn1c(SCC(=O)Nc2ccccc2C(=O)OC)nnc1-c1ccc(N)cc1	-	45µM	-	-	-	-
COc1ccc(CC(=O)NNC(=S)NC(=O)c2cccnc2)cc1	-	.	-	-	-	?
O=C(NCc1ccc(Cl)cc1)C1CCN(S(=O)(=O)N2CCOCC2)CC1	-	-	-	-	-	-
O=c1/c(=C/c2ccco2)sc2n1CN(c1cccc(Br)c1)CN=2	-	-[12.7 µM]	-	-	-	-
CCn1cc(CCC(=O)NC2CCCC2)c2ccccc21	.	-	-	.	.	-
Cc1ccccc1[C@@H](OCCN(C)C)c1ccccc1	.	-[21.5 µM]	-	.	.	-
O=C(O)Cc1sc(N/N=C\c2ccccc2)nc1-c1ccccc1	?	3.2µM	-	?	10µM	40µM
CSc1nsc(SC)c1C(=O)Nc1ccc(Cl)cc1	-	.	-	-	-	-
CCOC(=O)COc1ccc(C2NC(C(=O)O)CS2)cc1 (stereo unspecified)	-	?	-	-	-	45µM
CC(C)CN(C(=O)CSc1nc2ccccc2c(=O)n1C)C1CCS(=O)(=O)C1 (stereo unspecified)	.	-[2.33 µM]	.	.	.	.
CCOC(=O)c1cccc(NC(=O)Cc2ccc(NC(=O)N3CCCCc4ccccc43)cc2)c1	-	-	.	-	-	.

Screening data deposited in PubChem BioAssay by National Center for Advancing Translational Sciences (NCATS).
